The source of these data is PubChem BioAssay (EPA / NIEHS).

SMILES strings stand for the structures. Results filed as inconclusive are left out. Calls of active or inactive are those of the source. Rule for the calls: active = hit-call score of the fitted dose curve at least 0.9, where 1 is the maximum; inactive = score below 0.9.

Read-out in this assay: ABC Transporter (ABCB11), ABCB11 (gene 8647)
The experiment in a line: CLD_ABCB11_24hr: CellzDirect (CLD) Gene Expression Assay for ABC Transporter (ABCB11) at 24 hours (AID 2283674). Here is the method: CLD_24hr is a cell-based, multiplexed-readout assay that uses hepatocyte, a human liver primary cell, with measurements taken at 24 hours after chemical dosing in a 96-well plate.CLD_ABCB11_24hr is one of 16 assay component(s) measured or calculated from the CLD_24hr assay. It is designed to make measurements of mRNA induction, a form of inducible reporter, as detected with chemiluminescence signals by Quantitative Nuclease Protection Assay (qNPA) technology.Data from the assay component CLD_ABCB11_24hr was analyzed at the endpoint, CLD_ABCB11_24hr, in the positive analysis fitting direction relative to DMSO as the negative control and baseline of activity. Using a type of inducible reporter, gain-of-signal activity can be used to understand changes in the reporter gene as they relate to the gene ABCB11. Furthermore, this assay endpoint can be referred to as a primary readout. To generalize the intended target to other relatable targets, this assay endpoint is annotated to the transporter intended target family, where subfamily is ABC transporter.
Human hepatocyte cultures were treated daily for two consecutive days with fresh dosing solutions containing appropriate concentrations of the 320 ToxCast chemicals (chemical identities were blinded to CellzDirect and other ToxCast collaborators), vehicle control (0.2% DMSO), and positive control inducers as summarized in Table 1. Due to the large number of treatment groups and chemicals examined, the ToxCast chemicals were divided into two groups (spanning two independent cultures of hepatocytes from separate donor preparations (Hu778: ToxCast plates 1 and 2; Hu776: ToxCast plates 3 and 4). Each preparation of human hepatocyte cultures was treated with respective vehicle control, medium only control, set of six positive controls/reference chemicals for the five hepatic receptor pathways, and a subset of eight of the ToxCast chemicals (indoxacarb, pyrithiobac-sodium, norflurazon, cyhalofop-butyl, methomyl, thiram, acetochlor, and propiconazole). These replicate data, coupled with internal replicates designed within the blinded ToxCast chemical library, provided additional data to evaluate interindividual differences between hepatocyte preparations and their potential impact on chemical profiles.Cell morphology and integrity were evaluated using phase-contrast microscopy as an indicator of hepatocyte cell health (Tyson & Green, 1987). Cultures for each treatment group (i.e., media, vehicle [0.2% DMSO], positive control inducers [multiple concentrations], and the ToxCast chemicals [multiple concentrations]) were observed and cell morphology was assessed relative to vehicle control cultures at each harvest time point (0, 6, 24, or 48 h). […] Images were evaluated at the conclusion of the study to assess changes in cell integrity and account for the effects of chemical exposure on uncharacteristic changes in concentration-dependent gene expression profiles. The results from these determinations of apparent cytotoxicity were annotated (yes/no) alongside the corresponding qNPA data for reference.At the conclusion of each treatment period, hepatocyte cultures (96-well) were washed with 1 volume of HBSS, lysed by addition of 25 ul ArrayPlate lysis buffer (HTG, Tucson, AZ), and 70 ul/well of Denaturation Oil, denatured by incubation at 95C for 10 min, and frozen at approximately -70C until analysis by nuclease protection assay (qNPA) (Roberts et al., 2007). For qNPA analysis, cell lysates were thawed at 50C for approximately 30 min, qNPA probes were added, and samples were incubated at 95C for 10 min to begin the detection process by denaturing the target RNA, dissociating the duplexes and secondary structure hybridization. At the conclusion of the hybridization period, S1 nuclease reagent was added to each sample to digest all nonprotected nucleotides at 50C for 60-90 min. […]
As to `CC1(C(=O)Nc2ccc(O)c(Cl)c2Cl)CCCCC1`, the result was inactive. For `CCOP(=S)(OCC)OC(Cl)C(Cl)(Cl)Cl` (stereo not drawn), the outcome was inactive. For `CCCCOC(=O)c1ccccc1C(=O)O`, the compound was called inactive. On to `CCOP(=O)(OCC)Oc1cc(C)nc(C(C)C)n1`, for which the compound was classed as inactive. On to `S=C1NCCN1`, for which the compound was classed as inactive. On the same count and under the same terms, as for `CN(C)[C@@H]1C(=O)C(C(N)=O)=C(O)[C@@]2(O)C(=O)C3=C(O)c4c(O)cccc4[C@@](C)(O)[C@H]3[C@H](O)[C@@H]12`, the entry is “inactive”; as for `CC(=NC#N)N(C)Cc1ccc(Cl)nc1`, “inactive”; as for `C#CC(C)(C)NC(=O)c1cc(Cl)cc(Cl)c1`, “inactive”. As for `COc1cccc(C(=O)NN(C(=O)c2cc(C)cc(C)c2)C(C)(C)C)c1C`, the outcome was inactive.

On to `CCOC(=O)CC(SP(=O)(OC)OC)C(=O)OCC` (stereo not drawn), for which the result was inactive. Take `CSc1nnc(C(C)(C)C)c(=O)n1N`: the outcome was inactive. On to `CCCOc1nn(C(=O)NS(=O)(=O)c2ccccc2C(=O)OC)c(=O)n1C`, for which the compound was classed as inactive. Consider `CN(C)NC(=O)CCC(=O)O`, for which the outcome was inactive. Take `CC1=NNC(=O)N(/N=C/c2cccnc2)C1`: the outcome was inactive. For the compound `CCCCOC(=O)[C@@H](C)Oc1ccc(Oc2ccc(C#N)cc2F)cc1`, the outcome was inactive. As for `CON=C(C(=O)OC)c1ccccc1CON=C(C)c1cccc(C(F)(F)F)c1`, the outcome was inactive. Same read-out and setting: as for `C=C(C)[C@H]1Cc2c(ccc3c2O[C@@H]2COc4cc(OC)c(OC)cc4[C@@H]2C3=O)O1`, the entry is “inactive”; as for `CCOP(=S)(OCC)Oc1ccc2c(C)c(Cl)c(=O)oc2c1`, “inactive”. Regarding `Cc1nn(-c2cc(NS(C)(=O)=O)c(Cl)cc2Cl)c(=O)n1C(F)F`, the compound was called inactive.

`CCOP(=O)(SC(C)CC)N1CCSC1=O` (stereo not drawn): the compound was called inactive. In the case of `COP(=O)(OC)C(O)C(Cl)(Cl)Cl` (stereo not drawn), the outcome was inactive. `CNC(=O)ON=C(C)SC`: the compound was classed as inactive. Same read-out and setting: then `CCCSP(=O)(OCC)SCCC`, with “inactive”; and `COc1cc(OC)nc(Sc2cccc(Cl)c2C(=O)O)n1`, with “inactive”; and `CCOP(=S)(Oc1cnc(C(C)(C)C)nc1)OC(C)C` (stereo not drawn), with “inactive”. Consider `CCc1cccc(CC)c1N(COC)C(=O)CCl`, for which the compound was called inactive. Consider `N#CSCSC#N`, for which the result was inactive. On the same count and under the same terms, then `CNC(=O)ON=C(SC)C(=O)N(C)C`, with “inactive”; and `CC(C)=CC1C(C(=O)OCN2C(=O)C3=C(CCCC3)C2=O)C1(C)C` (stereo not drawn), with “inactive”; and `CCOP(=S)(OCC)SCCSCC`, with “inactive”.

In the case of `CCC(=NOC/C=C/Cl)C1=C(O)CC(C2CCOCC2)CC1=O` (stereo not drawn), the outcome was inactive. As to `CC[C@H](C)[C@H]1O[C@]2(C=C[C@@H]1C)C[C@@H]1C[C@@H](C/C=C(\C)[C@@H](O[C@H]3C[C@H](OC)[C@@H](O[C@H]4C[C@H](OC)[C@@H](NC)[C@H](C)O4)[C@H](C)O3)[C@@H](C)/C=C/C=C3\CO[C@@H]4[C@H](O)C(C)=C[C@@H](C(=O)O1)[C@]34O)O2`, the AC50 is 205 nM (active).

Take `O=C(O)c1cc(Oc2ccc(C(F)(F)F)cc2Cl)ccc1[N+](=O)[O-]`: the compound was called inactive.

As a reminder, the AC50 is the midpoint of the concentration-response curve, whichever way the signal moves.
